Compound activity as filed in PubChem.
Only some compounds are listed: those with a hit (about 9% of all), similar ones and a draw of the others.
Luc counter: counter-screen: inhibitors of Kinase-Glo firefly luciferase. Kinase-Glo luciferase, ATP luminescence, 8 min. Potency, µM (top dose mostly 38.3 µM), inactives show at the top dose activity change, negative = inhibition, usual class: inhibitors. AID 1379. 0.28% of 200,000 active. Q27757; further: on the % scale 0 is the no-effect control and ±100 the full control effect; nearly all actives have a fitted effect of over 60% in size
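Compound is pinned into ATP-containing buffer (10 uM ATP, imidazole pH 7.2, 7 mM MgCl2). Kinase-Glo luciferase reagent is then added. Light output is recorded following an 8-min room-temperature incubation.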
HTT ATP protect: cytoprotection in Huntington HTT-Q103 PC12 cell model; PC12 HTT-Q103 induced, cytoprotection, ATP luminescence, 40 h; Potency, µM (doses to about 56.4 µM), for inactives: cytoprotection (ATP increase), most hits filed as activators; AID 1471; 0.14% of 230,000 active; further: % of control where 0% means no effect; nearly all actives have a fitted effect of over 45% in size
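Huntington model: PC12 line, ecdysone-inducible HTTQ103 exon1–GFP, tebufenozide 100 nM. Test articles in a dose series. Endpoint luminescence from cellular ATP.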
HTT aggregate: reduces HttQ103-GFP aggregates in PC12 cells | PC12 HttQ103-GFP aggregates, Acumen cytometry, 40 h | Potency, µM (titrated, usually from 46.1 µM), inactives show at the highest dose activity change, negative = inhibition, hits mostly inhibitors | AID 1688 | 1.1% of 220,000 active; further: on the % scale 0 is the no-effect control and ±100 the full control effect; nearly all actives have a fitted effect of over 60% in size
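PC12/HTTQ103-GFP, ecdysone-inducible; teb 100 nM; cpd qHTS titration; GFP aggregates read on laser cytometer, Ex 488/Em 500-530 nm.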
Lamin A splicing: modulators of lamin A splicing; Potency, µM (highest dose often 46.1 µM), for the others: top-dose ratio change, negative = inhibition, usual class: inhibitors; HeLa LMNA splicing GFP/RFP minigene ratio, 48 h; 0.01% of 200,000 active; active means well fitted inhibition curve with a large enough effect in the signal ratio, with a control signal flat, not every such curve was filed as active; inconclusive means small, poorly fitted or top-dose-only effect, or effect the other way, or a change in a side signal; the % refers to the signal ratio; further: on the % scale 0 is the no-effect control and ±100 the full control effect
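S3 HeLa cells stably expressing lamin A-EGFP splicing minigene plus DsRed2, 600 cells/well, 48 h compound exposure at 37C. Laser-scanning cytometry; analysed as GFP (500-530 nm)/RFP (575-640 nm) total intensity ratio; 0.5% DMSO vehicle.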
HPGD inh: blocks human HPGD enzyme activity; P15428; purified HPGD, NADH fluorescence kinetic, PGE2 substrate; Potency, µM, for the others: at the highest dose activity change, negative = inhibition, actives largely listed as inhibitors; 4.3% of 150,000 active; AID 894; active means well fitted inhibition curve with a large enough effect, not every such curve was filed as active; inconclusive means small, poorly fitted or top-dose-only effect, or another doubt; inactive means no such curve, though single readings can be large or run the other way; further: on the % scale 0 is the no-effect control and ±100 the full control effect
Target sequence (P15428 whole entry, looked up): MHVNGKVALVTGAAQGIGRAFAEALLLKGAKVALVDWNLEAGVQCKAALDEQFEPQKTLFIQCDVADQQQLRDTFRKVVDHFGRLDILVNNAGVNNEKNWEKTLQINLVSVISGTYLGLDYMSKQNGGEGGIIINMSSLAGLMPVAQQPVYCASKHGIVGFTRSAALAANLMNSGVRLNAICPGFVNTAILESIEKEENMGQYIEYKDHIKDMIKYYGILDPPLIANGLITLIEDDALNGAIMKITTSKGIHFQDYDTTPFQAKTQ
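20 nM HPGD preincubated 15 min at room temperature with compound in 50 mM Tris-HCl pH 8, 0.01% Tween 20. Started with 1 mM NAD+ and 30 uM prostaglandin E2; NADH fluorescence (360/450 nm) read 5 times over 30-s intervals, last minus first.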
ALDH1A1 block: blocks purified human ALDH1A1 activity; 7.3% of 220,000 active; P00352; Purified ALDH1A1, NADH fluorescence, propionaldehyde substrate; AID 1030; Potency, µM (doses to about 75.3 µM), without a hit: at the highest dose activity, negative = inhibition, usual class: inhibitors; active means well fitted inhibition curve with a large enough effect, not every such curve was filed as active; inconclusive means small, poorly fitted or top-dose-only effect, or another doubt; inactive means no such curve, though single readings can be large or run the other way;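 further: plate controls were no enzyme wells and a reference inhibitor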
Target sequence (P00352 whole entry, looked up): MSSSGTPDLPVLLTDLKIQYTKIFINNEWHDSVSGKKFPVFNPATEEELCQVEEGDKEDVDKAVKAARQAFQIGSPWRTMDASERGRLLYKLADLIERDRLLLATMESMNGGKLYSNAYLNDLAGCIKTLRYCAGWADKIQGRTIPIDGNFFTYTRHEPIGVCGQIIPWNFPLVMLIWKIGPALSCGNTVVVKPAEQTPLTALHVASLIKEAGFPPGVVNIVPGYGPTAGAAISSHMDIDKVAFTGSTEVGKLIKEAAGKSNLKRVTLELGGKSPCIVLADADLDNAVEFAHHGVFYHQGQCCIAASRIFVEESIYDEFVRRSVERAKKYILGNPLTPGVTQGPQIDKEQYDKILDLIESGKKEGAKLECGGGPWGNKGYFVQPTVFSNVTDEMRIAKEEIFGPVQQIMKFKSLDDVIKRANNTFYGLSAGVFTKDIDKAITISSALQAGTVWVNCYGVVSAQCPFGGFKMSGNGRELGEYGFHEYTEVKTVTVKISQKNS
* hit, by the source's call; ? = inconclusive; . = no result given; ! = not confirmed by another sample; [ ] = remark or other dose. Unless noted, the call rests on the fitted dose curve; in most records, active means well fitted curve in the direction sought with a large enough effect; inconclusive means small, poorly fitted or top-dose-only effect, or another doubt; inactive means no such curve, though single readings can be large; an effect the other way counts as inactive or inconclusive. Potency means the concentration at half of the fitted maximal effect.

SMILES	Luc counter	HTT ATP protect	HTT aggregate	Lamin A splicing	HPGD inh	ALDH1A1 block
COc1cc(/C=N/OCC(=O)NC2CCCCC2)ccc1OCc1ccccc1	-1.2%	.	7.3%	?	-22.5%	22.4µM*
COc1ccc(C2=NN(C(C#N)c3ccc(OC)c(OC)c3)C(c3ccccc3)C2)cc1 (centres undefined)	-5.4%	-29.2%	-14.2%	-8.3%	-29.3%	17.8µM*
O=C(NCc1cccnc1)c1ccc(COc2ccc3c(c2)CCC3)o1	0.7%	6.3%[10 µM]	8.91µM*	?	?	?
COc1ccc(NC(=O)Nc2ncn(Cc3cccc(C(F)(F)F)c3)n2)cc1OC	3.6%	1.0%	-2.6%	-16.5%	-23.7%	-1.0%
O=C(NN=C1CCC(c2ccccc2)CC1)c1cc2c(s1)CCCC2 (centres undefined)	5.1%	-1.9%[10 µM]	-8.0%	-5.2%	-9.5%	7.94µM*
Cc1ccc(S(=O)(=O)N2CCN(C(=O)/C=C/c3ccco3)CC2)cc1	2.5%	20.3%[10 µM]	-2.1%	-12.0%	-20.5%	22.4µM*
CCN(CC)CCOc1ccc(-c2nc3cc(Cl)ccc3s2)cc1	.	-96.2%	?	.	.	.
Cc1ccc(C(=O)COC(=O)c2cccs2)cc1	?	2.4%[10 µM]	-11.0%	-2.6%	28.2µM*	-9.7%
CC(C)OCC1CC(CC(=O)NC(=S)Nc2cccc([N+](=O)[O-])c2)C(=O)O1 (centres undefined)	0.2%	14.9%[10 µM]	11.2%	?	-11.6%	-0.1%
CSc1nc2ccc(NC(=O)c3ccc(=O)n(C)n3)cc2s1	-19.9%	2.5%[10 µM]	7.3%	?	.	-6.4%
CCOC(=O)c1c(NC(=O)c2ccco2)sc2c1CCCC2	-0.4%	2.7%	5.7%	5.1%	?	?
O=C(NC1CC2CCC1C2)C1COc2ccccc2O1 (centres undefined)	-1.7%	0.9%[1.9 µM]	5.8%	-1.4%	14.1µM*	2.9%
Cc1cc(N2CCN(c3nc(-c4ccccc4)cs3)CC2)c2ccccc2n1	-0.9%	-142.6%	?	-3.5%[46 µM]	.	-14.0%
Cc1ccc(N/N=C/c2ccc3c(c2)OCCO3)cc1Cl	-1.8%	3.4%[10 µM]	4.3%	-9.1%	?	12.6µM*
CCCCNS(=O)(=O)c1cccc(S(=O)(=O)N2CCCC2)c1	0.9%	16.7%	-17.3%	-8.4%	-4.3%	14.1µM*
COC(=O)n1ccc(C(=O)Nc2ccccc2F)n1	0.4%	-10.3%	3.0%	7.0%	-5.9%	-2.5%
Cc1cc([N+](=O)[O-])c(C)cc1-c1ccc(/C=N/NC(=O)Cn2nnnc2N)o1	-0.7%	-44.3%	8.5%	-4.7%[9.22 µM]	.	15µM*
COc1cc2[nH]c(=S)n(Cc3cccs3)c(=O)c2cc1OC	-1.3%	-14.2%	29.8%	?	.	1.12µM*
O=C(c1ccco1)N1CCN(c2ncnc3c2nnn3Cc2ccccc2Cl)CC1	2.6%	12.4%[10 µM]	-15.9%	?	35.5µM*	?
Cc1cccc(NC(=O)CN2C(=O)N/C(=C/c3ccc(C)o3)C2=O)c1	2.3%	-9.9%[10 µM]	23.7%	-13.5%	-24.1%	10µM*
COc1ccc2c(c1)c(C(=O)CNc1nc(C)cs1)c(C)n2C	9.2%	-11.6%	-7.6%	0.3%	-19.7%	?
O=C(O)C(=O)/C(=C\c1cccc(Cl)c1)c1ccc2ccccc2n1	0.9%	-24.7%	-1.6%	?	.	?
Cc1cc(=O)c2c(O)c3c(O)cc(=O)c4c3c3c(cc(O)c1c23)C(C)(C)C=4O	-2.3%	-253.4%	3.16µM*	.	-11.7%	1.2%
CCn1cc(C(=O)NCc2cccnc2)c2cc(OC)c(OC)cc2c1=O	-0.8%	25.1%[1.9 µM]	5.6%	1.7%	-16.5%	25.1µM*
Cc1nc2nc(SCc3ccc([N+](=O)[O-])cc3)[nH]c2cc1Br	.	2.5%[10 µM]	-9.1%[9.22 µM]	.	.	.
SMILES	Luc counter	HTT ATP protect	HTT aggregate	Lamin A splicing	HPGD inh	ALDH1A1 block
C/C(=N\NC(=O)c1ccc(-c2ccccc2)cc1)c1cccc(N)c1	-1.7%	12.7%[10 µM]	-5.3%[9.22 µM]	-6.5%[46 µM]	.	22.4µM*
Cc1ccccc1Nc1nc(N)nc(CSCC(=O)Nc2cccc(Br)c2)n1	4.2%	.	4.4%	-5.9%	-6.5%	3.4%
COc1ccc(S(=O)(=O)Nc2cc(C)c(O)c(S(=O)(=O)c3ccccc3)c2)cc1	3.1%	-19.9%	-27.1%	2.6%	-2.3%	?
Cc1ccccc1C(=O)N1CCN(c2ccc([N+](=O)[O-])c(N3CCOCC3)c2)CC1	-1.2%	-4.3%	12.4%	3.4%	-2.9%	?
Cc1cc(C)c2c(=O)n(-c3ccccc3)[nH]c2n1	-0.8%	0.3%	-4.8%	8.7%	-12.2%	?
S=c1[nH]nc(-c2cc(-c3ccco3)[nH]n2)n1-c1cccc2ccccc12	0.8%	0.8%	26.0%	0.1%	11.2µM*	?
Cc1ccc(S(=O)(=O)N(C(=O)c2ccncc2)c2ccc(OC(=O)c3ccncc3)cc2)c(C)c1	-2.9%	8.1%[10 µM]	-10.0%	-7.3%	28.2µM*	-1.3%
Nc1n[nH]c(C2CCCCC2)n1	-5.8%	-0.9%[10 µM]	12.5%[9.22 µM]	.	.	1.4%
O=c1c2ccccc2c2c(O)nc(-c3ccccc3)n2n1Cc1ccccc1	-4.0%	9.0%	11.5%	3.0%	-7.3%	5.8%
O=C1OC(c2ccc(O)c(-c3ccccc3)c2)(c2ccc(O)c(-c3ccccc3)c2)c2c(Cl)c(Cl)c(Cl)c(Cl)c21	-0.5%[7.66 µM]	5.0%[10 µM]	.	.	-8.3%	19.0%[13.5 µM]
O=C(O)c1ccc(NC(=S)NC(=O)c2ccc(-c3ccccc3)cc2)cc1	-2.1%	-81.2%	-12.1%	.	.	8.91µM*
COc1cc(/C=C2\SC(c3ccc(C)cc3)=NC2=O)cc(OC)c1OC	2.2%	24.0%[10 µM]	7.6%	-15.8%	?	?
CCOc1ccccc1C(=O)NC1CCN(Cc2nnnn2C2CCCC2)CC1	1.6%	-8.3%[10 µM]	-2.7%	9.9%	-6.8%	28.2µM*
C=CCOc1ccc(Cl)cc1CNC1CCCC1	-2.7%	22.4µM*	-4.5%	-19.9%[46 µM]	.	-2.1%
CCC(C)(C)n1nnnc1CN(Cc1ccco1)Cc1cc2cc3c(cc2[nH]c1=O)OCO3	0.4%	-30.1%	9.3%	21.0%	?	?
COc1ccc(-c2csc3ncnc(NCCN4CCOCC4)c23)cc1	-2.1%	-26.0%	12.6µM*	-15.9%	0.3%	-2.3%
O=C(NC(=S)Nc1ccc(CN2CCOCC2)cc1)c1ccc2c(c1)OCCO2	.	25.6%[10 µM]	15.4%[9.22 µM]	.	.	.
COc1ccc(C(=O)ON=C2CCN(c3ccc([N+](=O)[O-])cc3)CC2)cc1	-3.2%	-5.8%	10.6%	15.6%	-13.0%	3.98µM*
CC(C)=NNC(=O)c1c(O)c2ccccc2[nH]c1=O	.	14.6%[10 µM]	-8.2%[9.22 µM]	.	.	12.6µM*
COc1cc(C(=O)CSc2nncn2C)cc(OC)c1OC	3.7%	1.3%	-9.4%[9.22 µM]	6.7%	-19.7%	12.6µM*
O=C(Nc1ccc(N2CCN(C(=O)c3ccccc3)CC2)c(Cl)c1)c1ccco1	-0.3%	-21.9%	22.4µM*	?	-8.7%	?
